In the library only some 1.2% were active in any assay of this set; here they are far more common.
GC-A act – GC-A (human) enzyme activation; P16066; HEK293 GC-A cells, cGMP TR-FRET, EC30 ANP; 0% at EC30 ANP, 100% saturating ANP; activation, % at 10 µM; 0.14% of 370,000 active; AID 1671463; in the data active means activation above about 40%
GC-B act – GC-B (human) receptor activation. HEK293-GC-B cells, CNP EC30, cGMP TR-FRET; 0% at EC30 CNP, 100% saturating CNP. activation, % at 10 µM. 0.11% of 370,000 active;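 active means activation at 10 µM reaching about 35% in either raw or pattern-adjusted values, limit read from the data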
Target sequence (P20594 whole entry, looked up): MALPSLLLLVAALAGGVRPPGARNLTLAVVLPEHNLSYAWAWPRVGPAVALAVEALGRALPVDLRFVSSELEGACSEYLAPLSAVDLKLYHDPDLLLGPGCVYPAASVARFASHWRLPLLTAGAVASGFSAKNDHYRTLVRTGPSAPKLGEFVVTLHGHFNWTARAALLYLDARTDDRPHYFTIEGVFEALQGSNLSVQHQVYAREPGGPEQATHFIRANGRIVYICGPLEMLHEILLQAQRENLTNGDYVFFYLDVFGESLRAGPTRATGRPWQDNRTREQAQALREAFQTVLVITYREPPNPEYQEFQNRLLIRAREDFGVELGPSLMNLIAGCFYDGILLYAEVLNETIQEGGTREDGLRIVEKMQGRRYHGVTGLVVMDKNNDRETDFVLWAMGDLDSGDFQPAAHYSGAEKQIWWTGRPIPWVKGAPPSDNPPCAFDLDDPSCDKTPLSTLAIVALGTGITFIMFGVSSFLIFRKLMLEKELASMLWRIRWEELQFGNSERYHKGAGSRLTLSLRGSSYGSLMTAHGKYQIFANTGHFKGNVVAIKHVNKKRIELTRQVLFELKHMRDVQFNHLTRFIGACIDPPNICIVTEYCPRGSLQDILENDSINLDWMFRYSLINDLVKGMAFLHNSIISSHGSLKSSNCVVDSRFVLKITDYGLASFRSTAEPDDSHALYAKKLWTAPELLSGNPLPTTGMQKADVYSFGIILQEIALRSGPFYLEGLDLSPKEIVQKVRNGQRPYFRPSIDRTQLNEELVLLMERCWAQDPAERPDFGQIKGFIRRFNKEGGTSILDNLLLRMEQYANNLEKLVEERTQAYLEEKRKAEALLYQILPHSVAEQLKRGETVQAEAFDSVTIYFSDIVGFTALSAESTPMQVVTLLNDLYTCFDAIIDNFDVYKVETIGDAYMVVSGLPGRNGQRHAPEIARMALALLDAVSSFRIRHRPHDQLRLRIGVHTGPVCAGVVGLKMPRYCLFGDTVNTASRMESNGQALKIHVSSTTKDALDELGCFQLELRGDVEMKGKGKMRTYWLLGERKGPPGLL
PLC-beta3 inh – blocks human PLC-beta3 enzyme activity; Q01970; Purified PLC-beta3, fluorogenic substrate, fluorescence; inhibition, % at 12.2 µM; 0.18% of 370,000 active; in the data active means inhibition above about 11%
PLC-gamma1 inh – inhibitors of human phospholipase C gamma1 | 0.84% of 370,000 active | inhibition, % at 12.2 µM | purified PLC-gamma1, fluorogenic substrate, fluorescence
PLCgamma1 ctr – counter-screen for PLC-beta3 inhibitors: inhibitors of human PLC-gamma1 | shares compounds with PLC-gamma1 inh | purified PLC-gamma1, fluorogenic substrate, fluorescence | inhibition, % at 12.3 µM | 3.1% of 3,300 active | AID 743258
PLCb3 confirm – human PLC-beta3 inhibition, confirmation; shares compounds with PLC-gamma1 inh; purified PLC-beta3, fluorogenic substrate fluorescence; inhibition, % at 12.3 µM; 1% of 3,300 active; in the data active means inhibition above about 11%
Each line names hits and unclear results; the compound was inactive in the other large screens (follow-up assays come after a bar, where shown). Unless noted, no stated cut-off is given here; in the data, active means inhibition above about 9.5%; inactive means the rest.

CCOC(=O)C(C)c1c(C)[nH]c(=S)[nH]c1=O (stereo not drawn)	PLC-gamma1 inh 11 | PLCgamma1 ctr inactive | PLCb3 confirm inactive
Cc1ccc(C)c(SCC(=O)NC(=O)NCc2ccccc2)c1	none
CCOC(=O)CSc1nc2c(sc3ccccc32)c(=O)n1CCCN1CCOCC1	none
O=C(CCC(=O)N(Cc1ccco1)C(C(=O)NC1CCCC1)c1ccncc1)Nc1cccnc1 (stereo not drawn)	none
COc1ccc(CN2CCSCC2)cc1O	none
Cc1cc(C(=O)O[C@H]2[C@H](Cc3ccccc3)NS(=O)(=O)[C@H]3C[C@@H]4C=C[C@]23O4)ccc1[N+](=O)[O-]	none
COCCC(=O)N1CCC(Oc2ccc(C(=O)N3CCCC(OC)C3)cc2)CC1 (stereo not drawn)	PLC-beta3 inh 11.6 | PLCgamma1 ctr inactive | PLCb3 confirm inactive
COc1ccc(C(C(=O)NC2CCCCC2)N(C(=O)c2sc(C)nc2C)c2ccccc2)cc1 (stereo not drawn)	none
CCN(CC)C(=O)CSc1nc2ccccc2c(=O)n1-c1cccc(OC)c1	PLC-gamma1 inh 10.4 | PLCgamma1 ctr inactive | PLCb3 confirm inactive
CCc1ccccc1Nc1ncnc2ccccc12	none
COc1ccccc1N1CCN(C(c2ccc(Cl)cc2)c2nnnn2C(C)(C)C)CC1 (stereo not drawn)	PLC-gamma1 inh 12.8 | PLCgamma1 ctr inactive | PLCb3 confirm inactive
CCOC(=O)Cc1csc(NC(=O)CSc2nnc(-c3ccc(F)cc3)o2)n1	none
COc1ccc(/C=N/Nc2ccc(C(F)(F)F)cc2[N+](=O)[O-])cc1O	PLC-gamma1 inh 11 | PLCgamma1 ctr inactive | PLCb3 confirm inactive
CCCCCc1c(-c2cccc(Cl)c2)ncn1CCc1ccccc1OC	PLC-gamma1 inh 10 | PLCgamma1 ctr inactive | PLCb3 confirm inactive
CCn1cc(C(=O)N[C@H](C(=O)O)C(C)C)c(=O)c2cc3c(cc21)OCO3	none
CC(=O)Nc1ccc(Sc2ccc([N+](=O)[O-])o2)cc1	PLC-gamma1 inh 10 | PLCgamma1 ctr inactive | PLCb3 confirm inactive
CN1C(=O)[C@@](O)(c2cn(C)c3ccccc23)c2cc(F)ccc21	PLC-beta3 inh 12 | PLCgamma1 ctr inactive | PLCb3 confirm inactive
CC(/C=C/c1ccc2c(c1)OCO2)=N/NC(=O)c1ccncc1	none
COC(=O)C[C@@H]1CC[C@H]2[C@@H](COc3ccc(NC(=O)c4ccc(Cl)cc4)cc3C(=O)N2C)O1	PLC-gamma1 inh 12 | PLCgamma1 ctr inactive | PLCb3 confirm inactive
CCOC(=O)C1CCN(C(=O)COc2ccc(Br)cc2)CC1	PLC-gamma1 inh 11 | PLCgamma1 ctr inactive | PLCb3 confirm inactive
CCN(CC(=O)NC1CCS(=O)(=O)C1)C(=O)C(c1ccccc1)c1ccccc1 (stereo not drawn)	PLC-gamma1 inh 12 | PLCgamma1 ctr inactive | PLCb3 confirm inactive
O=C(NC1CCCCCCC1)C1CCN(S(=O)(=O)N2CCCC2)CC1	PLC-gamma1 inh 11 | PLCgamma1 ctr inactive | PLCb3 confirm inactive
CC(C)C[C@H]1CNC(=O)C(=O)N1C[C@H](Cc1ccc(O)cc1)NC(=O)Cc1ccccc1	none
COc1cc(/C=C2/C(=O)N(c3cccc(Br)c3)N=C2C)cc(OC)c1O	none
Cc1ccc2nc(C3CCN(C(=O)NCc4ccccc4)CC3)[nH]c2c1	PLC-gamma1 inh 10.1 | PLCgamma1 ctr inactive | PLCb3 confirm inactive
Cc1ccc(S(=O)(=O)N=C2SCCCS2)cc1	PLC-gamma1 inh 9.9 | PLCgamma1 ctr inactive | PLCb3 confirm inactive
Fc1ccc(C(c2nnnn2C2CCCC2)N(Cc2ccco2)CC2CCCO2)cc1 (stereo not drawn)	PLC-beta3 inh 11.5, PLC-gamma1 inh 11.0 | PLCgamma1 ctr inactive | PLCb3 confirm inactive
O=C1c2ccccc2C(Nc2ccc(Cl)cn2)N1Cc1ccccc1 (stereo not drawn)	none
O=C(O)CC1=C(c2ccc(F)cc2)CCC1=O	PLC-beta3 inh 14 | PLCgamma1 ctr inactive | PLCb3 confirm inactive
CC1CCC(NC(=O)CN2C(=O)c3ccccc3S2(=O)=O)CC1 (stereo not drawn)	PLC-gamma1 inh 12 | PLCgamma1 ctr inactive | PLCb3 confirm inactive
CCN(CCNCC(O)COc1ccccc1C(C)C)c1cccc(C)c1 (stereo not drawn)	PLC-gamma1 inh 17 | PLCgamma1 ctr inactive | PLCb3 confirm inactive
CCOc1cc(C(=O)N2CCCC2)cc(OCC)c1OCC	none
CN1CCN(C(=S)Nc2ccc(Cl)cc2Cl)CC1	PLC-gamma1 inh 10 | PLCgamma1 ctr inactive | PLCb3 confirm inactive
C=CCn1c(SCC(=O)Nc2ccccc2-c2ccccc2)nnc1-c1ccc(Cl)cc1	PLC-gamma1 inh 10 | PLCgamma1 ctr inactive | PLCb3 confirm inactive
O=C(NCc1ccc(F)cc1)c1ccc(Cl)c(NC2=NC3CS(=O)(=O)CC3S2)c1 (stereo not drawn)	none
CN(C)S(=O)(=O)c1ccc(NC(=O)CN2CCN(C(c3ccccc3)c3ccccc3)CC2)cc1	PLC-gamma1 inh 11 | PLCgamma1 ctr inactive | PLCb3 confirm inactive
COc1cccc(-c2ccc3c(c2)N(Cc2cccc(F)c2)C(=O)C(C)S3)c1 (stereo not drawn)	none
Cc1ccc(CN2CCN(/N=C/c3ccc(C(F)(F)F)cc3)CC2)cc1	PLC-gamma1 inh 10 | PLCgamma1 ctr inactive | PLCb3 confirm inactive
Cc1cc(=O)[nH]c(SCC(=O)OCc2ccccc2)c1C#N	none
Cc1ccc(Nc2nc(Oc3ccc(=O)[nH]n3)nc(N(C)C)n2)cc1	PLC-gamma1 inh 10.0 | PLCgamma1 ctr inactive | PLCb3 confirm inactive
COCC1CCN(C(=O)c2ccc(OC3CCN(Cc4ccccn4)CC3)cc2)C1 (stereo not drawn)	none
CCN1CCN(c2nc(N)c([N+](=O)[O-])c(Nc3ccc(C)c(C)c3)n2)CC1	none
N#Cc1cccc(C(=O)C(=O)N2CCC(c3ccccc3)CC2)c1	none
CN1CCN(/N=C/c2cccc(Cl)c2Cl)CC1	none
C[C@H]1CNC(=O)C(=O)N1C[C@H](Cc1ccc(O)cc1)NC(=O)CC12CC3CC(CC(C3)C1)C2	PLC-beta3 inh 12 | PLCgamma1 ctr inactive | PLCb3 confirm inactive
O=C(Nc1cnn(Cc2ccc(F)cc2)c1)C(c1ccccc1)c1ccccc1	PLC-gamma1 inh 10.4 | PLCgamma1 ctr inactive | PLCb3 confirm inactive
CC12CCC(C/C1=N/O)C2(C)C (stereo not drawn)	PLC-gamma1 inh 10 | PLCgamma1 ctr inactive | PLCb3 confirm inactive
Cc1ccc(CN2CCC[C@]3(N[C@H](c4ccccc4)[C@@H]4C(=O)N(C)C(=O)[C@@H]43)C2=O)cc1	PLC-gamma1 inh 12 | PLCgamma1 ctr inactive | PLCb3 confirm inactive
C[C@H](NC(=O)[C@@H]1CSC2c3ccccc3C(=O)N21)C(=O)NCCc1ccccc1 (stereo partly drawn)	none
O=C(N/N=C/c1ccccn1)c1ccccc1	PLC-gamma1 inh 10.6 | PLCgamma1 ctr inactive | PLCb3 confirm inactive
CC(=O)NC(Cc1ccc(F)cc1)C(=O)NC1CCN(C(=O)Nc2cccc(C)c2)CC1 (stereo not drawn)	PLC-gamma1 inh 10 | PLCgamma1 ctr inactive | PLCb3 confirm inactive

Assay outcomes from PubChem BioAssay.
